# Experiments:
# Assay in all cases: DAPPL (digital affinity profiling via proximity ligation, sequencing); 10 mM Tris-HCl pH 7.5, 50 mM NaCl, 1 mM DTT, 4% glycerol, room temperature, 30 min; GST-TFs on glutathione beads, 16-mer random dsDNA library, 0.1% formaldehyde crosslink after washing; high values mean tight binding
# [1] = target: T1, FLI1 (Homo sapiens, UniProt Q01543 1-452); details: protein: recombinant; tags: N-terminal GST; dsDNA, one strand shown
# T1 sequence: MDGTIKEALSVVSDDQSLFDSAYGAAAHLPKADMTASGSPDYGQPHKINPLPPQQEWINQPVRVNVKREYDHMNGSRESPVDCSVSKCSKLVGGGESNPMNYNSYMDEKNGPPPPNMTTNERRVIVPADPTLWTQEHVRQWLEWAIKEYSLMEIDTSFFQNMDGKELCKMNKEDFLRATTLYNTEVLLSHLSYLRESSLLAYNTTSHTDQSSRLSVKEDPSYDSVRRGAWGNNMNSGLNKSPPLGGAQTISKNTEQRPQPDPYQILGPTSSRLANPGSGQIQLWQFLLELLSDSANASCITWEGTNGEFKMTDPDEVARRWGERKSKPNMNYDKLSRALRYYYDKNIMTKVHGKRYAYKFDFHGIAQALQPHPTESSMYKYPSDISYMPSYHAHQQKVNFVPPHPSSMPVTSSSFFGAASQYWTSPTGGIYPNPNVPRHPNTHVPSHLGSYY
# Summary of the method: (§1)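 Human transcription factors were made in yeast as GST fusions, captured on glutathione beads and barcoded with DNA. With a tag-only sample included, the pool was incubated with 200 nmole of a random double-stranded 16-mer DNA library in Tris/NaCl/DTT/glycerol buffer at room temperature for 30 min, then crosslinked with 0.1% formaldehyde after washing, ligated by proximity, amplified and sequenced. For binding signal, each hexamer's read frequency for a factor is divided by its frequency for the tag-only sample.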
# [2] = target: T2, ELK1 (Homo sapiens, UniProt P19419 1-428); details: protein: recombinant; tags: N-terminal GST; dsDNA, one strand shown
# T2 sequence: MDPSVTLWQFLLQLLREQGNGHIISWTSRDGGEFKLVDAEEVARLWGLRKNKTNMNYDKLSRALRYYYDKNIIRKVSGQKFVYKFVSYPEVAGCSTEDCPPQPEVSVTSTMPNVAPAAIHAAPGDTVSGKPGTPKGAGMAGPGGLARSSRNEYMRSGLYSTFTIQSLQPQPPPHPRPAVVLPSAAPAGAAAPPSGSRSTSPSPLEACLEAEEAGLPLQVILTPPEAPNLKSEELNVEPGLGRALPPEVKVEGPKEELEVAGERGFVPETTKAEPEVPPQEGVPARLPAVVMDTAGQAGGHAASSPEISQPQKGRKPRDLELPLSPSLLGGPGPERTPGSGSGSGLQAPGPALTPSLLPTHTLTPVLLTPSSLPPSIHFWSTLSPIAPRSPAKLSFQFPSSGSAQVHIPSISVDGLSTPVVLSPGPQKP
# Summary of the method: as §1
# [3] = target: T3, GABPA (Homo sapiens, UniProt Q06546 1-454); details: protein: recombinant; tags: N-terminal GST; dsDNA, one strand shown
# T3 sequence: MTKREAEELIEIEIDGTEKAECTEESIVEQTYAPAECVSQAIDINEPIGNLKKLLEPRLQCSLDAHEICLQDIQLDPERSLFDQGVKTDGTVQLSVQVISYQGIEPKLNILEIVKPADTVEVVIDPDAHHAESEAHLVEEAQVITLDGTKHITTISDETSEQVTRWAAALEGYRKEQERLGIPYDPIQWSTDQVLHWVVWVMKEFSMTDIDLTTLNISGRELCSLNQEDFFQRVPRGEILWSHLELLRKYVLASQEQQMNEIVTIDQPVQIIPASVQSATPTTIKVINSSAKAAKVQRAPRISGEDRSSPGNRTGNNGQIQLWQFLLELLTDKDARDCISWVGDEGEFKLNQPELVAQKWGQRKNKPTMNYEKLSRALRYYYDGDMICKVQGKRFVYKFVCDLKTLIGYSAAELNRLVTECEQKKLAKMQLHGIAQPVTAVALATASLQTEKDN
# Summary of the method: as §1
# [4] = target: T4, ERG (Homo sapiens, UniProt P11308 1-479); details: protein: recombinant; tags: N-terminal GST; dsDNA, one strand shown
# T4 sequence: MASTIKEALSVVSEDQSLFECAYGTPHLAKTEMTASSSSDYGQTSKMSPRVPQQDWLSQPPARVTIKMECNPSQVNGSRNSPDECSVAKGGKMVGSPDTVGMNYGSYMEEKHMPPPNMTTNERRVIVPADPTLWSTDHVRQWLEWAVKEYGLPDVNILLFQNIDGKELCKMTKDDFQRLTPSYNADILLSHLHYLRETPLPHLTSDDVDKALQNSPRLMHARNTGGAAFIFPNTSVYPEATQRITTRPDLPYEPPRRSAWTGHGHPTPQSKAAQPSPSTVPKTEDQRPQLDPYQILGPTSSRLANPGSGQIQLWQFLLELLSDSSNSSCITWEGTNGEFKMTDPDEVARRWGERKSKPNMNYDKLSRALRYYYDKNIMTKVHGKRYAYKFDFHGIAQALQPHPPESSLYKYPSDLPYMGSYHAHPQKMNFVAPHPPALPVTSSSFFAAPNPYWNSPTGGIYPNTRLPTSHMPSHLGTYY
# Summary of the method: as §1
# [5] = target: ELF1 (Homo sapiens, UniProt P32519 1-619); details: protein: recombinant; tags: N-terminal GST; dsDNA, one strand shown
# Sequence of ELF1 (P32519 whole entry): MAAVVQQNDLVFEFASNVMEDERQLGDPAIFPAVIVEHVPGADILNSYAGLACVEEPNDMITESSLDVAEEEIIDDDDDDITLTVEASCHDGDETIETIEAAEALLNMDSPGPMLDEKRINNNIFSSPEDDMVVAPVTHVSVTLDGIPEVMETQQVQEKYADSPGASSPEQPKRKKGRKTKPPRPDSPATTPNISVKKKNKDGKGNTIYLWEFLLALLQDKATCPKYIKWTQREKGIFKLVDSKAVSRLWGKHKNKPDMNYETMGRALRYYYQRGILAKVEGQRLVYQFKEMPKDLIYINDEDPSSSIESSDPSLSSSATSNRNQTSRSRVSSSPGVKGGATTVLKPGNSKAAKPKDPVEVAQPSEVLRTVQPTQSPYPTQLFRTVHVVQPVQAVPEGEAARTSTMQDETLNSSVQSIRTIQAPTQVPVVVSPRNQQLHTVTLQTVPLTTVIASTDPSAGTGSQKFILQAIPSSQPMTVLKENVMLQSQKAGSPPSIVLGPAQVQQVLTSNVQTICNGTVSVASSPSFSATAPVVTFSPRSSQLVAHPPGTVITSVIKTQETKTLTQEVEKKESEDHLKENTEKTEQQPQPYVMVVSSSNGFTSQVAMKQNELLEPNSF
# Summary of the method: as §1
# [6] = target: T5, EHF (Homo sapiens, UniProt Q9NZC4 1-300); details: protein: recombinant; tags: N-terminal GST; dsDNA, one strand shown
# T5 sequence: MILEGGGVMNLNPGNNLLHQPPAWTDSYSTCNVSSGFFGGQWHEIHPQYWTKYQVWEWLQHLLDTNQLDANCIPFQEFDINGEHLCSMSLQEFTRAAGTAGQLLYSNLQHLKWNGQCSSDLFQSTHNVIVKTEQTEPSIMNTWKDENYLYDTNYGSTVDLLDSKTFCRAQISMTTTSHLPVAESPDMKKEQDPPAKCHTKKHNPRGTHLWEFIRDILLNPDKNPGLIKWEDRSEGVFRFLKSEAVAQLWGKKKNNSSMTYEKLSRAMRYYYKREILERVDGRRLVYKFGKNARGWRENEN
# Summary of the method: as §1
# [7] = target: SPI1 (Homo sapiens, UniProt P17947 1-270); details: protein: recombinant; tags: N-terminal GST; dsDNA, one strand shown
# Summary of the method: as §1
# [8] = target: SPIB (Homo sapiens, UniProt Q01892 1-262); details: protein: recombinant; tags: N-terminal GST; dsDNA, one strand shown
# Sequence of SPIB (Q01892 whole entry): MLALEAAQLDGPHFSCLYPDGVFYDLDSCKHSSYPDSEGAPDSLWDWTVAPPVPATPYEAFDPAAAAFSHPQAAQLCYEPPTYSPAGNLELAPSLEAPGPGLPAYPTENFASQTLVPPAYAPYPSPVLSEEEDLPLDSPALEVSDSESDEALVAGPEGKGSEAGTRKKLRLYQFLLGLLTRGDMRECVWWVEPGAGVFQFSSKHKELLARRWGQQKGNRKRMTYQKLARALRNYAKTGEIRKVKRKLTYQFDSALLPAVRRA
# Summary of the method: as §1
# [9] = target: T6, ELK3 (Homo sapiens, UniProt P41970 1-407); details: protein: recombinant; tags: N-terminal GST; dsDNA, one strand shown
# T6 sequence: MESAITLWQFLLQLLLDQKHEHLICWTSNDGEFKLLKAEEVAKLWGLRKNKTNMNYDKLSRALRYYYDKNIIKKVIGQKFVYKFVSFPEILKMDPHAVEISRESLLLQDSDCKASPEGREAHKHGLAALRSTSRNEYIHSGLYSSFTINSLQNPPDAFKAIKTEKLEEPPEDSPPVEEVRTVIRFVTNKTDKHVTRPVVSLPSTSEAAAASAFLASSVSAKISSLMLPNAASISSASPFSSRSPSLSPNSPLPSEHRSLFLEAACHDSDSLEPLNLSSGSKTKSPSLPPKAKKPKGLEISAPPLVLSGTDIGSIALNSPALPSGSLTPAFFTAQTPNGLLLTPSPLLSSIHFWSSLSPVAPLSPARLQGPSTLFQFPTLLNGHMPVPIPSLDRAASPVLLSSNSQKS
# Summary of the method: as §1
# [10] = target: T7, FEV (Homo sapiens, UniProt Q99581 1-238); details: protein: recombinant; tags: N-terminal GST; dsDNA, one strand shown
# T7 sequence: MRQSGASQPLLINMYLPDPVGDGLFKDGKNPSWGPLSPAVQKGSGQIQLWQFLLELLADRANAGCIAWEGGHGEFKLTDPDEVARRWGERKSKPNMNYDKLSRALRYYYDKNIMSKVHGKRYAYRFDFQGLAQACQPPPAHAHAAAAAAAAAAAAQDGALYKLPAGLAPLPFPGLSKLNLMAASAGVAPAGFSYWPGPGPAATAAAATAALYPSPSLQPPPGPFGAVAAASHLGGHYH
# Summary of the method: as §1
# [11] = target: ETV5 (Homo sapiens, UniProt P41161 1-510); details: protein: recombinant; tags: N-terminal GST; dsDNA, one strand shown
# Sequence of ETV5 (P41161 whole entry): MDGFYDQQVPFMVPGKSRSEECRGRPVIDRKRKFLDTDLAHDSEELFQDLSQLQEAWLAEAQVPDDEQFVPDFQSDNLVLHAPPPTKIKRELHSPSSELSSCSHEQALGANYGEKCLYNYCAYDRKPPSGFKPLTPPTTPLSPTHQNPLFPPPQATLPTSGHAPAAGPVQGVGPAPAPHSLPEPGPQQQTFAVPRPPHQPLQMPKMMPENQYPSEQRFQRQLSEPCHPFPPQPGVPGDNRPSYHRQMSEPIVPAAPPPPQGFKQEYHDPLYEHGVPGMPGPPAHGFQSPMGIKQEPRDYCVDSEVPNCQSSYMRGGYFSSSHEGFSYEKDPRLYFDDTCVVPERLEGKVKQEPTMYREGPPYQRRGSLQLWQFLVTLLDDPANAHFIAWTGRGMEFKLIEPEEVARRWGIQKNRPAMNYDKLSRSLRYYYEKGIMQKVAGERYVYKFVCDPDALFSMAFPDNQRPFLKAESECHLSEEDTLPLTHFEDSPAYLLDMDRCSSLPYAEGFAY
# Summary of the method: as §1
# [12] = target: HSF1 (Homo sapiens, UniProt Q00613 1-529); details: protein: recombinant; tags: N-terminal GST; chain copies: 3; dsDNA, one strand shown
# Sequence of HSF1 (Q00613 whole entry): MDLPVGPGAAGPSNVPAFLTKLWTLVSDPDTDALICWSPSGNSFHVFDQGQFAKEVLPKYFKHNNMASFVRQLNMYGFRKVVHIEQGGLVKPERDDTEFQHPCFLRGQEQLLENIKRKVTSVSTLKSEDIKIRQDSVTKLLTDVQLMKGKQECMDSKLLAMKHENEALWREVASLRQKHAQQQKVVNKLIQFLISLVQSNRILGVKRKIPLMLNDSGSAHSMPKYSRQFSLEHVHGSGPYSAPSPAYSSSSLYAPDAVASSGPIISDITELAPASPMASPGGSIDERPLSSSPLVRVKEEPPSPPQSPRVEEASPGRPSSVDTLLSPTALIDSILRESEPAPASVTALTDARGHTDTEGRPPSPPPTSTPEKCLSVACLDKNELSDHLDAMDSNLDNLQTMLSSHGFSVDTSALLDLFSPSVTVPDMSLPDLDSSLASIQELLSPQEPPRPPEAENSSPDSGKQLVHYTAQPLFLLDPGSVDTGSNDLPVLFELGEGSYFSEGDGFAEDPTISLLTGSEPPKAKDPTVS
# Summary of the method: as §1
# [13] = target: T8, SPIC (Homo sapiens, UniProt Q8N5J4 1-248); details: protein: recombinant; tags: N-terminal GST; dsDNA, one strand shown
# T8 sequence: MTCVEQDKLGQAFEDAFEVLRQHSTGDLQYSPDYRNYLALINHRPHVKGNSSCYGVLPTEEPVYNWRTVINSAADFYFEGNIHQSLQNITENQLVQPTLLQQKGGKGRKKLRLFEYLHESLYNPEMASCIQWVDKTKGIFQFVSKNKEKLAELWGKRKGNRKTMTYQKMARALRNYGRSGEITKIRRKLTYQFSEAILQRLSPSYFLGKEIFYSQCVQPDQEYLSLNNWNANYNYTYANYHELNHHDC
# Summary of the method: as §1
# [14] = target: ELF4 (Homo sapiens, UniProt Q99607 1-663); details: protein: recombinant; tags: N-terminal GST; dsDNA, one strand shown
# Sequence of ELF4 (Q99607 whole entry): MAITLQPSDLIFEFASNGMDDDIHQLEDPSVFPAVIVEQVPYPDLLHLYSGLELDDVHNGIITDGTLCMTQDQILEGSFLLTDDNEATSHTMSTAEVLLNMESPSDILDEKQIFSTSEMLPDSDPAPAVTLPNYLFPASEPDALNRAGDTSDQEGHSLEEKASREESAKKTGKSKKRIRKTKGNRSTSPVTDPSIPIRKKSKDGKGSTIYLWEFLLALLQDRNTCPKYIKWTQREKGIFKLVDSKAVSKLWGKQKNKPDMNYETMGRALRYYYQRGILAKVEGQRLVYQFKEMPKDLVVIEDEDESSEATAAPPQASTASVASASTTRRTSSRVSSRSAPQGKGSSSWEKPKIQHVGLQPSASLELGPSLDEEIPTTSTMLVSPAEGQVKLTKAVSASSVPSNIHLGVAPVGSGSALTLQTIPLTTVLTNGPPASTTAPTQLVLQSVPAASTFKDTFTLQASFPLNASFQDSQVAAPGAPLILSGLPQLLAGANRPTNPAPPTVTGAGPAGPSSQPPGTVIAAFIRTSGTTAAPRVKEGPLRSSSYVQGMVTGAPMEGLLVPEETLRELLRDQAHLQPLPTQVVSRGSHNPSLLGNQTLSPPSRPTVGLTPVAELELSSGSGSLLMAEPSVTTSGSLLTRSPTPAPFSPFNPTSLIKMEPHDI
# Summary of the method: as §1
# [15] = target: T9, ELK4 (Homo sapiens, UniProt P28324-2 1-405); details: protein: recombinant; tags: N-terminal GST; dsDNA, one strand shown
# T9 sequence: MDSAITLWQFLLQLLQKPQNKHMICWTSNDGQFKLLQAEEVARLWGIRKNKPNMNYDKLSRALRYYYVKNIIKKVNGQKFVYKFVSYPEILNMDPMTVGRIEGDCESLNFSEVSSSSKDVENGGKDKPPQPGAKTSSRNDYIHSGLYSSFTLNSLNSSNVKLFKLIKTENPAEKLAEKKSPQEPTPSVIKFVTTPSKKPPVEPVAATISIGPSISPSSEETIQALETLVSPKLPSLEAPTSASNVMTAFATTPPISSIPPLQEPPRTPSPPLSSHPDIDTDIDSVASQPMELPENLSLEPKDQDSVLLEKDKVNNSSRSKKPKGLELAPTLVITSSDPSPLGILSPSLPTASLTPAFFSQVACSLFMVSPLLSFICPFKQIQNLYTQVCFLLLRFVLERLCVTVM
# Summary of the method: as §1
# [16] = target: T10, ETV2 (Homo sapiens, UniProt O00321 1-342); details: protein: recombinant; tags: N-terminal GST; dsDNA, one strand shown
# T10 sequence: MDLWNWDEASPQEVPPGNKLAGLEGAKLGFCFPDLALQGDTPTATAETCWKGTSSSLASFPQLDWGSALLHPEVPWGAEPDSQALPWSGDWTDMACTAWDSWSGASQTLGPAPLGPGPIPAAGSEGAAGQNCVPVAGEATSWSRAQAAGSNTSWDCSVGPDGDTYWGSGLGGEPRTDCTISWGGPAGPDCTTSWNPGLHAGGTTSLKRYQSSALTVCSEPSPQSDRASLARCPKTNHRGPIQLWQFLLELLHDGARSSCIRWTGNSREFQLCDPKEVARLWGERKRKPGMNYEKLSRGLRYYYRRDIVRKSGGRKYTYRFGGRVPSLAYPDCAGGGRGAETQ
# Summary of the method: as §1
# [17] = target: T11, ELF3 (Homo sapiens, UniProt P78545 1-371); details: protein: recombinant; tags: N-terminal GST; dsDNA, one strand shown
# T11 sequence: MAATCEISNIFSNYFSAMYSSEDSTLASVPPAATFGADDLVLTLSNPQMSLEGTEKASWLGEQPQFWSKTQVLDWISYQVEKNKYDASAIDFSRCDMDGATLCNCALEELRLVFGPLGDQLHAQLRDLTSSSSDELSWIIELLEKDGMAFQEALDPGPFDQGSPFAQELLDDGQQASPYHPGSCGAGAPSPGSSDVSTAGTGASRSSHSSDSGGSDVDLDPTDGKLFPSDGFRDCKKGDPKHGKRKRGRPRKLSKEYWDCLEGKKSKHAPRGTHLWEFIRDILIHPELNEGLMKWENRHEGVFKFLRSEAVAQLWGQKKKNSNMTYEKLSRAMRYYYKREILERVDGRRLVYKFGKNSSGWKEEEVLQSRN
# Summary of the method: as §1
# [18] = target: CRX (Homo sapiens, UniProt O43186 1-299); details: protein: recombinant; tags: N-terminal GST; dsDNA, one strand shown
# Sequence of CRX (O43186 whole entry): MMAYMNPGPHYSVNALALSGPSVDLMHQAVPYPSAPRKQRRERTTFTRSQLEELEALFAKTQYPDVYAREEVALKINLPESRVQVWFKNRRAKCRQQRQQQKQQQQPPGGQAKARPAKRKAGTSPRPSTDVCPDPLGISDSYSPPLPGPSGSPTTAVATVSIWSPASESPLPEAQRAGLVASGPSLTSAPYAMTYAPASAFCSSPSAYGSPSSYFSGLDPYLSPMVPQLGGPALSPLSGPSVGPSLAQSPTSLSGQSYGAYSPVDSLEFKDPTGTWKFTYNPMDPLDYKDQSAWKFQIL
# Summary of the method: as §1
# [19] = target: ETV1 (Homo sapiens, UniProt P50549 1-477); details: protein: recombinant; tags: N-terminal GST; dsDNA, one strand shown
# Sequence of ETV1 (P50549 whole entry): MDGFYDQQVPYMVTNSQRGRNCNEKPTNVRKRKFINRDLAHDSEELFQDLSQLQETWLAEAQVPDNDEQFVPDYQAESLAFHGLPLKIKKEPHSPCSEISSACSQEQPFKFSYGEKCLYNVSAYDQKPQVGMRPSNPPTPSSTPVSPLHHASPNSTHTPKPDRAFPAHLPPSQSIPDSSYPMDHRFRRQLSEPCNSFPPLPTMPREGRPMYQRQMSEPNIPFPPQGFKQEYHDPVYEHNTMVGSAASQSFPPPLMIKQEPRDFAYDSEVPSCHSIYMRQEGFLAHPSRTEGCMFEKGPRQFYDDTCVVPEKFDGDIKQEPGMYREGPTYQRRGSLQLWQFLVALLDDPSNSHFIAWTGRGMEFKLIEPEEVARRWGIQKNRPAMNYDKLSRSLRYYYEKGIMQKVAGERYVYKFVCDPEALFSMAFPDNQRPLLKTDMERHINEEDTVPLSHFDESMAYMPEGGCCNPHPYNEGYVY
# Summary of the method: as §1
sequence,measurement,setting,value
ACGGCT,binding signal,[1],"1.02 fold enrichment (6-mer frequency, TF over GST control)"
same,binding signal,[2],"1.16 fold enrichment (6-mer frequency, TF over GST control)"
same,binding signal,[3],"1.13 fold enrichment (6-mer frequency, TF over GST control)"
same,binding signal,[4],"1.12 fold enrichment (6-mer frequency, TF over GST control)"
same,binding signal,[5],"1.08 fold enrichment (6-mer frequency, TF over GST control)"
same,binding signal,[6],"1 fold enrichment (6-mer frequency, TF over GST control)"
same,binding signal,[7],"1.18 fold enrichment (6-mer frequency, TF over GST control)"
same,binding signal,[8],"1.14 fold enrichment (6-mer frequency, TF over GST control)"
same,binding signal,[9],"1.05 fold enrichment (6-mer frequency, TF over GST control)"
same,binding signal,[10],"1.2 fold enrichment (6-mer frequency, TF over GST control)"
same,binding signal,[11],"1.13 fold enrichment (6-mer frequency, TF over GST control)"
same,binding signal,[12],"1.13 fold enrichment (6-mer frequency, TF over GST control)"
same,binding signal,[13],"1.1 fold enrichment (6-mer frequency, TF over GST control)"
same,binding signal,[14],"1.1 fold enrichment (6-mer frequency, TF over GST control)"
same,binding signal,[15],"1.14 fold enrichment (6-mer frequency, TF over GST control)"
same,binding signal,[16],"1.07 fold enrichment (6-mer frequency, TF over GST control)"
same,binding signal,[17],"1.13 fold enrichment (6-mer frequency, TF over GST control)"
same,binding signal,[18],"1.36 fold enrichment (6-mer frequency, TF over GST control)"
same,binding signal,[19],"1.05 fold enrichment (6-mer frequency, TF over GST control)"

# Source: publication PMC7862700, “An all-to-all approach to the identification of sequence-specific readers for epigenetic DNA modifications on cytosine”
